NR2F2 inh = inhibitors of human COUP-TFII (NR2F2); inhibition, % at 8.6 µM; HEK293T NGFI-A luciferase reporter, luminescence; AID 686940; P24468; 370,000 compounds, 0.7% hits;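 active = inhibition above a per-plate cutoff, mean inhibition of test wells between control levels plus 3 SD, cut at about 38% in these data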;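 also: cells cotransfected with COUP-TFII expression vector driving the NGFI-A reporter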
SRC1 inh = human NCOA1 inhibition; HEK293 GAL4-SRC1 luciferase reporter, luminescence; inhibition, % at 3.6 µM; Q15788; 360,000 compounds, 0.12% hits;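 active = inhibition above the campaign mean plus 3 SD, with each screening campaign given its own cutoff, cut at about 60% in these data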
NCOA3 inh = inhibitors of human steroid receptor coactivator 3 (SRC3). HEK293 GAL4-SRC3 luciferase reporter, luminescence. inhibition, % at 3.6 µM. 360,000 compounds, 0.17% hits. AID 588352;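 active = inhibition above a per-campaign cutoff, the mean of all compounds plus 3 SD, cut at about 60% in these data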;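 also: higher means less SRC3-driven luciferase light from the GAL4 reporter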
NR5A2 inv ag = NR5A2 inverse agonism in reporter assay | HEK293T StAR-luciferase reporter, LRH-1 transfected, 24 h | inhibition, % at 3.6 µM | 360,000 compounds, 0.13% hits;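 active = inhibition above the mean inhibition of all tested compounds plus 3 SD, cut at about 73% in these data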
NCOA2 inhibitor = inhibits human steroid receptor coactivator 2 | Q15596 | HEK293 GAL4-SRC2 luciferase reporter, luminescence | inhibition, % at 9 µM | 370,000 compounds, 0.17% hits | AID 651957;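 active = inhibition above the mean inhibition of all tested compounds plus 3 SD, set per campaign, cut at about 52% in these data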
Gal4-VP16 ctr = counter-screen for COUP-TFII antagonists: inhibitors of VP16; shares compounds with NR2F2 inh; 2,500 compounds, 25% hits; HEK293 Gal4-VP16 luciferase reporter, luminescence; inhibition, % at 8.5 µM; in the data active = inhibition above about 13%
NR2F2 inh conf = COUP-TFII (NR2F2) inhibition, confirmation assay; AID 687008; 2,500 compounds, 45% hits; HEK293 NGFI-A luciferase reporter, luminescence; inhibition, % at 8.5 µM; shares compounds with NR2F2 inh;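 active = mean inhibition over three repeats above a set limit taken from the earlier primary screen, cut at about 38% in these data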
Of the large screens only hits and unclear results are named; the others gave an inactive call (follow-up assays come after a bar, where shown); ! = repeats disagree. Rows were chosen to be rich in hits. Some 0.83% of all compounds tested hit in one or more screens of this group.

COc1ccccc1-c1cc2nc(-c3ccccc3)cc(N3CCN(C(=O)c4ccoc4)CC3)n2n1	NR2F2 inh 87.4 | Gal4-VP16 ctr inactive | NR2F2 inh conf 60.2
Cc1c(/C(O)=C2/C(=O)C(=O)N(Cc3cccnc3)C2c2ccccn2)cnn1-c1ccccc1 (stereo unspecified)	NR2F2 inh 95.2, SRC1 inh 70.0, NCOA3 inh 76.1, NCOA2 inhibitor 76.6 | Gal4-VP16 ctr inactive | NR2F2 inh conf inactive
c1ccc(Nc2nc(NCc3ccco3)c3ccccc3n2)cc1	NR2F2 inh 53 | Gal4-VP16 ctr inactive | NR2F2 inh conf inactive
COC(=O)CCn1nnc(-c2ccc(C(C)C)cc2)n1	NR2F2 inh 86, NCOA2 inhibitor 86 | Gal4-VP16 ctr 83 | NR2F2 inh conf 87
COc1ccc(S(=O)(=O)Nc2cc(Sc3ncn[nH]3)c(O)c3ccccc23)cc1	NR2F2 inh 67, NCOA2 inhibitor 61 (no result: SRC1 inh, NCOA3 inh, NR5A2 inv ag) | Gal4-VP16 ctr 13 | NR2F2 inh conf inactive
O=C(Cc1cc(=O)[nH][nH]1)N/N=C/c1ccccc1C(F)(F)F	none (no result: SRC1 inh, NCOA3 inh, NR5A2 inv ag)
CC(NC(=O)CCc1nnc(-c2ccc(-c3ccccc3)cc2)o1)c1nccs1 (stereo unspecified)	NR2F2 inh 48, NCOA2 inhibitor 67 | Gal4-VP16 ctr inactive | NR2F2 inh conf inactive
O=C(NC(Nc1nc2ccc([N+](=O)[O-])cc2s1)(C(F)(F)F)C(F)(F)F)c1ccccc1Cl	NR2F2 inh 75, SRC1 inh 73, NCOA3 inh 74, NR5A2 inv ag 98 | Gal4-VP16 ctr 18 | NR2F2 inh conf 74
O=S(=O)(c1ccc(Br)s1)N1CCC(c2nc3ccccc3o2)CC1	none (no result: SRC1 inh, NCOA3 inh, NR5A2 inv ag)
CN(C)S(=O)(=O)c1cccc(CSCc2cccc(S(=O)(=O)N(C)C)c2)c1	NR2F2 inh 57 | Gal4-VP16 ctr inactive | NR2F2 inh conf 56
O=C(NC1CCCc2c1cnn2-c1ccccc1F)c1ccccn1 (stereo unspecified)	none
Nc1ccc(C(=O)c2cccs2)cn1	none
COc1ccc(/C=C/S(=O)(=O)NCc2ccccc2)c(CNC(=O)OC(C)(C)C)c1	none (no result: SRC1 inh, NCOA3 inh, NR5A2 inv ag)
CC(=NNc1ccc2ccccc2n1)c1ccccc1O	none
Cc1nc(N2CCN(c3ccccn3)CC2)c2c(C)c(C(=O)Nc3c(F)cc(F)cc3Br)sc2n1	NR2F2 inh 42.2 | Gal4-VP16 ctr inactive | NR2F2 inh conf inactive
Cc1ccc(Oc2ccccc2NC(=O)CSCC(=O)Nc2cc(C)on2)cc1	NR2F2 inh 62.2 | Gal4-VP16 ctr inactive | NR2F2 inh conf 48.7
CCOC(=O)N1CCN(C(=O)C[C@H]2C[C@@]3(C(=O)OC)C(=C[C@H](COCc4ccccc4)O[C@@H]3C)N(CCc3ccc(OC)c(OC)c3)C2=O)CC1	none (no result: SRC1 inh, NCOA3 inh, NR5A2 inv ag)
Cn1nc(C(C)(C)C)cc1C(=O)N1CCCCC1c1cc(C(=O)NCc2ccc(F)cc2)no1 (stereo unspecified)	NR2F2 inh 38 | Gal4-VP16 ctr inactive | NR2F2 inh conf inactive
COc1ccc(C(CNc2ncnc3sccc23)N(C)C)cc1OC (stereo unspecified)	none
C=CC(=O)N1C/C(=C/c2ccccc2)C(=O)/C(=C\c2ccccc2)C1	NR2F2 inh 98, NCOA2 inhibitor 67 | Gal4-VP16 ctr 71 | NR2F2 inh conf 101
OC(CNc1ncnc2sccc12)c1ccccc1 (stereo unspecified)	NR2F2 inh 40 | Gal4-VP16 ctr inactive | NR2F2 inh conf inactive
O=C(CN1CCN(c2nc(-c3ccccc3)cs2)CC1)Nc1ccc(Cl)c(Cl)c1	none (no result: SRC1 inh, NCOA3 inh, NR5A2 inv ag)
COc1ccc(C2=Nn3c(nnc3-c3ccccn3)SC2)cc1	none
Cc1cc(C)nc(NC(N)=NCCc2ccccc2)n1	NR2F2 inh 42.5 | Gal4-VP16 ctr inactive | NR2F2 inh conf inactive
O=C(Nc1ccc(F)cc1)Nc1cc(OCC(F)(F)F)cc(OCC(F)(F)F)c1	NR2F2 inh 76 | Gal4-VP16 ctr 17 | NR2F2 inh conf 79
COc1ccccc1CNc1nc2cc(-c3ccc(OC)c(OC)c3)sc2c(=O)n1C	NR2F2 inh 41 | Gal4-VP16 ctr inactive | NR2F2 inh conf inactive
O=C(CSc1nnc(-c2ccccn2)n1-c1ccccc1)c1ccc2c(c1)OCO2	none (no result: SRC1 inh, NCOA3 inh, NR5A2 inv ag)
Cc1cccc(CSC(Nc2ccc(F)cc2)=C(C#N)C#N)c1	none
CCC[C@@H](/C=C/C(=O)OC(C)(C)C)Sc1ccc(OC)cc1	none (no result: SRC1 inh, NCOA3 inh, NR5A2 inv ag)
O=C(NCc1ccccc1F)c1ccc2c(c1)OCO2	none
CC1(C)CC(N2CCCC2)=CC(=[N+]2CCCCCC2)C1	NR2F2 inh 60 | Gal4-VP16 ctr 14 | NR2F2 inh conf 58
